PubChem BioAssay (NCI)
About 83,000 compounds went through this panel and 20% of them were active in at least one assay; those are over-represented in the sample as a whole.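 Step 1: grow cells in 96-well plates. Step 2: add test compound at a single concentration. Step 3: incubate 48 h. Step 4: record percent growth.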 A number with no mark means an inactive call. Active and inactive are the calls of the source.

tested on: HCT-116 colon; assay: NCI-60 one-dose screen, 48 h (100 = growth as untreated, 0 = no growth, -100 = all killed); details: 10 µM unless noted
Description: Growth inhibition of the HCT-116 human tumor cell line is measured as a screen for anti-cancer activity. Cells are grown in 96 well plates and exposed to the test compound for 48 hours. Compounds are tested at a single concentration, which is 10^-5 M for most compounds. The reported endpoint is percent growth (GI% or GIPRCNT), where numbers from 0 - 100% represent growth inhibition, and numbers from -100% - 0 represent cell death. For example, a value of 40 represents 60% growth inhibition. A value of 0 means no net growth occurred over the course of the experiment. A value of -40 indicates 40% of cells at the beginning of the experiment died by the end of the experiment. A value of -100 means all cells are dead at the end of the experiment.
NCI-60 Human Tumor Cell Lines Screen was performed using the standard one-dose NCI protocol, which is described in more detail at https://dtp.cancer.gov/discovery_development/nci-60/default.htm.
Compounds with GIPRCNT values below 10 were considered active. Activity score was based on GIPRCNT using the following formula: […]
Score is 0 for GIPRCNT values of 100 or above, 50 for GIPRCNT values of 0, and 100 for GIPRCNT values of -100.

Compound | growth
COc1ccc2c(c1)C(C)Cc1c(ncnc1-n1cnc3cc(C)ccc31)N2C (stereo not given) | 6.84% (active)
CSc1ccc2c3c(n(C[C@H](O)CO)c(=O)c2c1)-c1ccccc1C3=O | -20.6% (active)
CN(C)CCCC1(c2ccc(F)cc2)OCc2cc(-c3csc4ccccc34)ccc21 (stereo not given) | -44.2% (active)
O=S(=O)(Nc1cc(Sc2nc3ccccc3s2)c(O)c2ccccc12)c1ccc2ccccc2c1 | 90.6%
Nc1ncnc2c1N=C(c1ccc(Cl)cc1)CC(c1cccc(Nc3ccnc4cc(Cl)ccc34)c1)N2 (stereo not given) | 14.9%
Cc1nc2sc(C(=O)Nc3cccc(Cl)c3C)c(N)c2cc1C(=O)/C=C/c1ccccc1 | -35.6% (active)
Cc1ccc2c(c1)nc(C)n2-c1ncnc2c1CC(C)c1cc(O)ccc1N2C (stereo not given) | 15.4%
CN1C(=O)/C(=C/c2ccc(C(=O)Nc3ncc(Cc4cccc(C(F)(F)F)c4)s3)cc2)SC1=S | 43.7%
C/C(=N\Nc1ccccc1)c1ccc(NC2=CC(=O)c3ccccc3C2=O)cc1 | 51%
COc1ccc(/C=N/NC(=O)Cn2c(-c3ccc(S(C)(=O)=O)cc3)nc3ccccc32)cc1 | 91.7%
C=C1C(=O)O[C@H]2[C@H]1CC/C(COC(=O)/C=C\C(=O)NCc1ccc(Cn3c(=O)sn(CCCCl)c3=O)cc1)=C\CC[C@@]1(C)O[C@@H]21 | 26.6%
CC1(C)N=C(N)N=C(N)N1c1cc(Cl)ccc1Cl | 36.8%
COc1ccc(C/C(C)=C(\c2ccc(Cl)cc2)c2ccc(OCCCN(C)C)cc2)cc1 | 60.3%
C[C@@H]1NC(=O)[C@H](Cc2ccccc2)N(Cc2cccnc2)C1=O | 71%
CN(C)CCC(CCN(C)C)(C(=O)O)c1ccccc1 | 104%
C=C(C)[C@@H]1CC[C@]2(C)[C@H](C=CC3=C4C[C@@](C)(CO)CC[C@]4(C)CC[C@]32C)[C@@]1(C)CCCN | -86.5% (active)
COc1cc2c(c(OC)c1OC)C(=O)CC(c1cccc(C(=O)Nc3ccccc3Br)c1)O2 (stereo not given) | 81.5%
O=S(=O)(Nc1ccc2ccccc2c1)c1ccc(-c2cnc(C3CC3)o2)cc1 | 25.4%
C=C1CC[C@@H]2C(C)(C)[C@H](O)CC[C@@]2(C)[C@@H]1COc1ccc2ccc(=O)oc2c1 | 64.1%
C=C1C(=O)O[C@H]2[C@H]1CC/C(COC(=O)C(=O)c1c[nH]c3ccc(Cl)cc13)=C\CC[C@@]1(C)O[C@@H]21 | -99.6% (active)

Compound | growth
Nc1nc2ccccc2c2c(=O)c3cc(Cl)ccc3sc12 | 88.7%
Clc1ccc(Nc2nnc(CNc3ccccc3)c3ccccc23)cc1 | 9.94% (active)
COC1C(O)CC(OC2CC(OC3CC(O[C@@H]4C(=O)c5c(cc6cc(OC7CC(OC8CC(O)C(O)C(C)O8)C(O)C(C)O7)c(C)c(O)c6c5O)CC4[C@H](OC)[C@@H](O)C(C)=O)OC(C)C3O)OC(C)C2O)OC1C (stereo not given in full) | 4.98% (active)
O=C(Nc1ccc(Nc2ccncc2)cc1)c1ccc(Nc2ccnc3ccc([N+](=O)[O-])cc23)cc1 | 97%
C#CCOc1cccc(Nc2ncnc3c2ncn3C2CCN(C(=O)CCl)C2)c1 (stereo not given) | 1.32% (active)
CCOC(=O)C(CCN(C)C)c1ccccc1 (stereo not given) | 104%
CCOC(=O)c1c(NC(=O)c2ccccc2)sc2c3c(ccc12)OCN(C)C3 | -20.9% (active)
O=C(c1c[nH]c2ccccc12)c1n[nH]c(=S)n1-c1ccc([N+](=O)[O-])cc1 | 90.3%
CCOc1ccc(/C=C/C(=O)c2cccc(OCCCOc3cccc(C(=O)/C=C/c4ccc(OCC)cc4)c3)c2)cc1 | 81.7%
CC[C@H](Nc1nc(N)nc(C)c1C#N)c1nc2cccc(CN(C)c3ncc(C(=O)NO)cn3)c2c(=O)n1-c1ccccc1 | -19.7% (active)
c1ccc2cc(Cn3cc(CSc4nc5ccccc5s4)nn3)ccc2c1 | 96.3%
COC(=O)c1c2c(c[n+]([O-])c1C)C(=O)C=C(NCc1ccccc1)C2=O | -79.5% (active)
[N-]=[N+]=NCC1OC(n2cnc3c(NC(=O)Nc4ccccc4)ncnc32)C2OC(=O)CC12 (stereo not given) | 101%
COc1ccc(CN2C(=O)OC(C)(COC(C)=O)C2=O)cc1 (stereo not given) | 93.5%
CCOC(=O)C/C(=N\Nc1cc(=O)[nH]c2ccc(C)cc12)C(=O)OCC | 99.7%
CCN1CCN(CCNc2nccc(-c3c(-c4ccc(F)c(O)c4)nc4occn34)n2)S1(=O)=O | 16.3%
COc1ccc(-c2cc(-c3cn(-c4cccc(Cl)c4)nc3-c3ccc(OC)cc3)on2)cc1 | 101%
CN(C)c1ccc(/C=C2\C=C(c3nc4ccccc4s3)OC2=O)cc1 | 100%
O=C(O)CCCCCCCCCCN1C(=O)/C(=C2/C(=O)N(CC(=O)O)c3ccc(Br)cc32)SC1=S | 87.2%
Clc1ccc2nn3c4ccccc4c(OCCN4CCOCC4)nc3c2c1 | 88.7%
